EBV gp42 inh: inhibitors of Epstein-Barr virus glycoprotein 42; Fluorescence polarization binding assay, mP read-out; 220,000 compounds, 0.42% hits; inhibition, % (tested at 21.74 µM); Q1HVG2; in the data active = inhibition above about 50%
Target sequence (Q1HVG2 whole entry, looked up): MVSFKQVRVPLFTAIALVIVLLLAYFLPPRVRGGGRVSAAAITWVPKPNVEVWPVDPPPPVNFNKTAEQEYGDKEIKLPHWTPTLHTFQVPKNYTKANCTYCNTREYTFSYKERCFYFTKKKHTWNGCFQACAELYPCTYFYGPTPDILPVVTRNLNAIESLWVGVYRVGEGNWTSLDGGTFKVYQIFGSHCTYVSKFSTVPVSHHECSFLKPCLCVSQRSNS
eIF4H inh: inhibitors of RNA binding by human eIF4H; AID 2012; 290,000 compounds, 0.94% hits; inhibition, % at 35 µM; eIF4H fluorescence polarization binding assay;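 also: calls also rest on retests at 20 µM and on dose response follow-up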
MLLE-PAM2 inh: blocks PAM2 peptide binding to the PABP1 MLLE domain; P11940; GST-MLLE / FITC-PAM2 fluorescence polarization; inhibition, % at 20 µM; 360,000 compounds, 0.36% hits; AID 588489; in the data active = inhibition above about 35%, passing the limit was not always enough
PABP polyA inh: PABP-poly(A) binding inhibition. PABP-poly(A) RNA binding, fluorescence polarization. calls only at 35 µM. 290,000 compounds, 1% hits;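 also: calls also rest on retests at 20 µM and on dose response follow-up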
MEX-5 binding: C. elegans MEX-5 TCR-2 RNA binding activity | MEX-5/FITC-TCR2 RNA binding, fluorescence polarization; stronger effect = lower value | activity score (negative = inhibition of binding), % at 10 µM | 300,000 compounds, 0.38% hits | AID 1832;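 active = inhibition past about -25% in most replicates, and total fluorescence under double the plate's negative control median, limit read from the data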
A number is an active result. Only some compounds are listed: those with a hit (about 1.8% of all), similar ones and a draw of the others. Unless noted, no rule for the calls is given here.

How did Cc1nc(-c2ccccc2)cc(-c2ccccc2)n1 do in these assays?
MLLE-PAM2 inh: inactive; MEX-5 binding: inactive

Results for Cn1c(C(=O)N[C@@H](C(=O)O)c2ccccc2)cc2cc(Cl)ccc21 ?
eIF4H inh: inactive; MLLE-PAM2 inh: inactive; PABP polyA inh: active; MEX-5 binding: inactive

Results for Cc1ccc(NC(=S)C2=C(O)c3ccccc3N(C)S2(=O)=O)cc1 ?
EBV gp42 inh: inactive; eIF4H inh: inactive; MLLE-PAM2 inh: 40.0; PABP polyA inh: inactive; MEX-5 binding: inactive

Results for CS(=O)(=O)N1CCCCC1c1cc(C(=O)NCc2ccc(Cl)c(Cl)c2)no1 (stereo not drawn) ?
MLLE-PAM2 inh: inactive

What do the screens show for `Cc1nn(-c2ccccc2)c2nc(-c3ccco3)cc(C(=O)O)c12`?
EBV gp42 inh: inactive; eIF4H inh: 88.2; MLLE-PAM2 inh: inactive; PABP polyA inh: active; MEX-5 binding: inactive

Results for CC(C)(C)c1ccc(C(O)c2ncc(-c3ccc(F)cc3)[nH]2)cc1 (stereo not drawn) ?
MLLE-PAM2 inh: inactive

What do the screens show for `NC(=S)N=Nc1c(O)[nH]c2ccc(F)cc12`?
EBV gp42 inh: inactive; eIF4H inh: inactive; MLLE-PAM2 inh: 47.9; PABP polyA inh: inactive; MEX-5 binding: inactive

How did C=CCc1cccc2cc(C(=O)Nc3ccc(S(=O)(=O)Nc4nnc(CC)s4)cc3)c(=O)oc12 do in these assays?
EBV gp42 inh: 73; eIF4H inh: 67; MLLE-PAM2 inh: inactive; PABP polyA inh: active; MEX-5 binding: inactive

How did COCCN1C=C2C(=O)C(C)(OC(=O)CCC(=O)OC)C(=O)C=C2C=C1C1CC1 (stereo not drawn) do in these assays?
EBV gp42 inh: inactive; eIF4H inh: inactive; MLLE-PAM2 inh: inactive; PABP polyA inh: inactive; MEX-5 binding: inactive

How did COc1ccc(C2c3sc(=O)[nH]c3SC3C(=O)N(c4ccccc4)C(=O)C32)cc1 (stereo not drawn) do in these assays?
EBV gp42 inh: inactive; eIF4H inh: 66; MLLE-PAM2 inh: inactive; PABP polyA inh: inactive; MEX-5 binding: inactive

How did CCCCOC(=O)Cn1c2ccc(OC)cc2c2nc3ccccc3nc21 do in these assays?
EBV gp42 inh: 79; eIF4H inh: inactive; MLLE-PAM2 inh: inactive; PABP polyA inh: inactive; MEX-5 binding: -28

Results for N#C/C(=C\C=C\c1ccccc1)c1nc(-c2ccc3c(c2)OCO3)cs1 ?
EBV gp42 inh: 156; eIF4H inh: inconclusive; MLLE-PAM2 inh: inactive; PABP polyA inh: inactive; MEX-5 binding: inactive

How did CCOc1ccc(N(C)S(=O)(=O)c2ccc(C)c(C(=O)N3CCN(Cc4ccc5c(c4)OCO5)CC3)c2)cc1 do in these assays?
MLLE-PAM2 inh: inactive

How did O=C(O)C(=O)/C(=C\c1ccc([N+](=O)[O-])cc1)c1ccc2ccccc2n1 do in these assays?
EBV gp42 inh: inactive; eIF4H inh: inactive; MLLE-PAM2 inh: inactive; PABP polyA inh: inactive; MEX-5 binding: inactive

What do the screens show for `CCc1nccn1CCC(=O)N1CCc2c([nH]c3ccccc23)C1CC(C)C` (stereo not drawn)?
EBV gp42 inh: inactive; eIF4H inh: inactive; MLLE-PAM2 inh: inactive; PABP polyA inh: inactive; MEX-5 binding: inactive

What do the screens show for `COC/C=C/C1=CC2=CC(=O)C(C)(OC(=O)c3cnc4ccccc4n3)C(=O)C2=CO1` (stereo not drawn)?
MEX-5 binding: -42

How did CS(=O)(=O)N1CCN(c2ccc([N+](=O)[O-])c(NCc3ccccc3)c2)CC1 do in these assays?
EBV gp42 inh: inactive; eIF4H inh: inactive; MLLE-PAM2 inh: inactive; PABP polyA inh: inactive; MEX-5 binding: inactive

How did COC(=O)CCCC1=CC2=C(c3ccccc3)C(=O)C(C)(OC(=O)C3CCCC3)C(=O)C2=CN1CCc1ccccn1 (stereo not drawn) do in these assays?
EBV gp42 inh: inactive; eIF4H inh: inactive; MLLE-PAM2 inh: inactive; PABP polyA inh: inactive; MEX-5 binding: inactive

Results for Cc1nc2ccc(S(=O)(=O)CCC(=O)NCCc3ccccc3)cc2s1 ?
MLLE-PAM2 inh: inactive

Results for COc1cc(CNC(=O)c2cc(-c3ccc(F)cc3OC)n[nH]2)cc(OC)c1 ?
MLLE-PAM2 inh: inactive

How did O=c1c(-c2cc3ccccc3o2)[n+]([O-])c2ccccc2n1OCc1ccccn1 do in these assays?
EBV gp42 inh: inactive; eIF4H inh: inactive; MLLE-PAM2 inh: inactive; PABP polyA inh: active; MEX-5 binding: inactive

How did Cc1ccc(CNC(=O)c2c(-c3ccccc3Cl)noc2C)cc1 do in these assays?
eIF4H inh: inactive; MLLE-PAM2 inh: inactive; PABP polyA inh: inactive; MEX-5 binding: inactive

How did COc1ccc(N2Cc3cccc(C(=O)NC(C)CCc4ccco4)c3C2=O)cc1 (stereo not drawn) do in these assays?
EBV gp42 inh: inactive; eIF4H inh: 88; MLLE-PAM2 inh: inactive; PABP polyA inh: active; MEX-5 binding: inactive
